From PubChem BioAssay
This is a sample that favours compounds with a hit; in the whole collection about 8.1% have one here.
KB-3-1 cytotox: KB-3-1 parental cell cytotoxicity; KB-3-1 viability, CellTiter-Glo ATP luminescence, 72 h; Potency, µM (doses to about 46.1 µM), usual class: cytotoxic; 400,000 tested, 1.4% active; also: % is scaled to controls: 0 for no effect and ±100 for the full control effect; nearly all actives have a fitted effect of over 60% in size
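KB-3-1 cells, DMEM (no phenol red) + 10% FBS; compound by pin transfer, 72 h, 37 °C. Readout: CellTiter-Glo luminescence after 10 min. Data normalized, curve-fitted.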
SW480 rereplic: induces DNA re-replication in SW480 colon adenocarcinoma cells | 340,000 tested, 1.8% active | Potency, µM (doses to about 46.1 µM), without a hit: at the top dose re-replication activation, actives largely listed as activators | SW480 DNA re-replication, Hoechst DNA content imaging, 48 h; also: % of control where 0% means no effect; nearly all actives have a fitted effect of over 55% in size
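Readout is total intensity of Hoechst-stained nuclei, excited at 405 nm and collected at 500-530 nm. Compound treatment lasted 48 hr at 37 C in 5% CO2 before staining.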
MCF10A rerep: inducers of DNA re-replication in MCF 10A breast cells; MCF 10A DNA re-replication, Hoechst nuclear intensity, 48 h; Potency, µM (titrated, usually from 46.1 µM), inactives show at the top dose activity, positive = re-replication, usual class: activators; 350,000 tested, 2.9% active; also: % of control where 0% means no effect; nearly all actives have a fitted effect of over 50% in size
ELG1 DNA repair: inhibitors of ELG1-dependent DNA repair in HEK293T cells | HEK293T ELG1-luciferase reporter, luminescence, 16 h; DNA damage induced by 5-fluorouridine | Potency, µM (top dose mostly 46.1 µM), for inactives: at the highest dose activity change, negative = inhibition, most hits filed as inhibitors | 330,000 tested, 2.3% active; also: % is scaled to controls: 0 for no effect and ±100 for the full control effect; nearly all actives have a fitted effect of over 55% in size
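In this reporter screen, reduction of luminescence relative to DMSO vehicle indicated activity. Compounds and 5-fluorouridine were added together to 2,000 cells per well, incubated for 16 hr at 37 °C, then developed with ONE-Glo.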
KB-V1 MDR tox: KB-V1 MDR subline cytotoxicity; 400,000 tested, 3.4% active; KB-V1 MDR cells viability, CellTiter-Glo, 72 h; Potency, µM (doses to about 46.1 µM), most hits filed as cytotoxic; also: % is scaled to controls: 0 for no effect and ±100 for the full control effect; nearly all actives have a fitted effect of over 60% in size
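KB-V1, DMEM (no phenol red) + 10% FBS; cpd pin-transferred, titration series; 72 h, 37 degrees C; CellTiter-Glo, luminescence. Data normalized, curve-fit.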
Numbers without * were called inactive; i = inactive; ? = inconclusive; · = no result given; ! = a repeat was not active; [ ] = dose if it differs, or a comment. Calls follow the shape of the dose curve; as a rule, active = well fitted curve in the direction sought with a large enough effect; inconclusive = small, poorly fitted or top-dose-only effect, or another doubt; inactive = no such curve, though single readings can be large; an effect the other way counts as inactive or inconclusive. Potency is read from the fitted curve at half-maximal effect.

SMILES | KB-3-1 cytotox | SW480 rereplic | MCF10A rerep | ELG1 DNA repair | KB-V1 MDR tox
Cc1ccc(S(=O)(=O)c2nc(-c3ccccc3Cl)oc2N(C)C2CCN(C)CC2)cc1 | i | ? | ? | -7.1% | i
C[C@@H]1O[C@@H](O[C@H]2C[C@@H](O)[C@]3(CO)[C@@H]4C(CC[C@]3(O)C2)[C@@]2(O)CC[C@H](C3COC(=O)C3)[C@@]2(C)C[C@H]4O)[C@H](O)[C@H](O)[C@H]1O (stereo not given in full) | 1.16µM* | ? | -43.6% | 1.78µM* | 1.84µM*
O=C1C=CC2C3C(=O)N(c4ccccc4)C(=O)C3C1N2Cc1ccccc1 (stereo not given) | ? | 3.66µM* | ? | · | 18.4µM*
Cc1ccc(-c2nc(N(C)C3CCN(C)CC3)c3ccccc3n2)cc1 | i | 12.7% | 6.0% | 4.9% | 20.6µM*
CCCNC(=O)c1c(N)n(Cc2ccco2)c2nc3ccccc3nc12 | i | ? | 2.06µM* | 23.1µM* | i
C#CCOc1cc(C2C3=C(COC3=O)Nc3cc4c(cc32)OCO4)ccc1OC (stereo not given) | i | 2.06µM* | ? | ? | ?
Cc1csc(N2CCc3ccccc32)n1 | i | 0.5% | 4.1% | ? | i
CC(C)OCCCNC(=O)c1c(N)n(Cc2cccs2)c2nc3ccccc3nc12 | ? | 3.66µM* | 1.84µM* | 16.4µM* | ?
C[C@@H](Cc1ccc(O)cc1)NC[C@@H](O)c1cc(O)cc(O)c1 | · | -9.1% | -1.1% | · | ·
CCCCCl | · | -1.0% | -2.9% | · | ·
CCC(=Nc1ccc2c(c1)CCC2)c1c(O)n(C)c(=O)n(C)c1=O | i | -1.6% | -3.9% | ? | i
CC(=O)c1ccc(NC(=O)c2sc3nc4c(cc3c2N)N2CCC4CC2)cc1 | ? | · | · | · | 23.1µM*
COc1cc2c(cc1OC)C(c1c(O)n(CCc3ccccc3)c(=S)[nH]c1=O)NCC2 (stereo not given) | i | 14.1% | 0.3% | -3.7% | ?
CC[C@H](C)[C@@H]1NC(=O)CNC(=O)c2csc(n2)[C@H](C(C)(C)O)OC(=O)C(C)(C)[C@H](CCCC(C)(Cl)Cl)OC(=O)c2csc1n2 | 0.461µM* | · | · | · | 13µM*
O=C(CCC(=O)N1CCC2(CC1)OCCO2)Nc1nnc(C2CCCCC2)s1 | i | -5.1% | 4.7% | 7.3% | i
CC(=O)O[C@H]1[C@H]2O[C@]23[C@@H]2CC[C@]4(O)C[C@@H](O)CC[C@]4(C)C2CC[C@]3(C)[C@H]1c1ccc(=O)oc1 (stereo not given in full) | ? | 0.1% | 19.2% | ? | i
O=C(COc1ccc2ccccc2c1)N1CCN(Cc2c[nH]c3ccccc23)CC1 | ? | ? | ? | -9.3% | ?
Cc1[nH]c2ccc(OCc3ccccc3)cc2c1CCN | i | 4.6% | 2.2% | ? | i
CCCCCn1c(NC(=O)c2ccco2)c(C(=O)OCC)c2nc3ccccc3nc21 | i | 3.66µM* | 5.8µM* | -24.2% | i
COC(=O)C1=C(c2ccc(F)cc2OCc2ccccc2)C[C@@H]2CC[C@H]1N2C(=O)NCc1ccccc1C(F)(F)F | ? | 13.5% | ? | 5.5% | i
CCn1cc(C(=O)NCc2ccccc2)c2ccccc21 | i | -3.8% | 20.2% | 1.2% | i
Cc1ccc(-c2nc(CS(=O)CC(=O)N3CCC4(CC3)OCCO4)c(C)o2)cc1 (stereo not given) | · | · | · | 5.3% | ·
CC1(C)C[C@H]2C=C(C=O)[C@]3(C=O)C[C@]3(C)[C@H]2C1 | ? | 9.2µM* | 2.06µM* | 5.8µM* | i
O=c1c2ccccc2nc(/C=C/c2ccccc2O)n1-c1ccccc1O | · | · | · | 23.1µM* | ·
O=C(c1ccccc1)C(CN1CCCC1)c1ccccc1 (stereo not given) | 5.17µM* | 7.31µM* | 3.26µM* | 18.4µM* | 5.17µM*
SMILES | KB-3-1 cytotox | SW480 rereplic | MCF10A rerep | ELG1 DNA repair | KB-V1 MDR tox
COC(=O)C1=C(c2cc3ccccc3s2)C[C@@H]2CC[C@H]1N2C(=O)N1CCCCC1 | 25.9µM* | ? | 18.4µM* | · | ?
Cc1cc2c(cc(C(=O)N3CCC(C(=O)NC4CCCC4)CC3)n2Cc2c(F)cccc2Cl)o1 | i | -0.1% | 10.9% | 23.1µM* | ?
COc1ccc(-n2c(/C=C/c3cccc(F)c3)nc3ccccc3c2=O)cc1Cl | i | · | · | · | i
CCOP(=O)(OCC)C(O)c1ccc(OC)cc1 (stereo not given) | i | -7.0% | -1.0% | 0.0% | i
C[C@]12CC[C@H](O)C[C@H]1CC[C@@H]1[C@@H]2CC[C@]2(C)[C@@H](C3=CC(=O)OC3)CC[C@]12O | 1.64µM* | ? | ? | ? | 1.46µM*
Clc1ccc(C2NCCc3[nH]cnc32)cc1 (stereo not given) | i | 0.2% | 3.1% | 3.4% | i
COc1ccc(Oc2cc(NC(=O)c3nn(C)cc3[N+](=O)[O-])cc([N+](=O)[O-])c2)cc1 | 20.6µM* | ? | 2.06µM* | ? | ?
C#CCN[C@H](C)Cc1ccccc1 | i | 3.16µM* | ? | 12.6% | i
CSCCC(c1nnnn1Cc1ccccc1)N1CCC(n2c(=O)[nH]c3ccccc32)CC1 (stereo not given) | i | · | · | · | 10.3µM*
COC(=O)[C@@H]1C[C@@]1(C)[C@@H](NP(=O)(c1ccccc1)c1ccccc1)c1ccccc1 | i | 6.5% | -5.6% | -2.2% | i
C[C@H](CO)N1C[C@H](C)[C@@H](CN(C)C(=O)NC2CCCCC2)Oc2c(NC(=O)Nc3ccc4c(c3)OCO4)cccc2C1=O | i | -1.1% | -1.3% | 14.6µM* | i
C=CCn1c(O)c(C=Nc2ccc(OC)cc2C)c(=O)[nH]c1=O | i | ? | 3.3% | 0.1% | ?
[Cl][Pt+2][Cl].[NH-]C1CCCCC1[NH-] (stereo not given) | i | ? | -3.3% | 25.8% | i
CCOC(=O)[C@]12Cc3ccccc3[C@H]1N(C(C)C)C(=O)c1ccccc12 | 20.6µM* | · | · | · | i
COCCCNC(=O)c1c(NC(=O)c2ccco2)n(Cc2ccccc2)c2nc3ccccc3nc12 | i | ? | ? | -10.0% | i
COc1ccc(-c2nnc3sc(C4CCCCC4)nn23)cc1OC | i | -8.5% | -182.8%[0.0737 µM] | 18.4µM* | i
COC(=O)C1=C(c2ccccc2)C[C@@H]2CC[C@H]1N2C(=O)NCCS(C)=O (stereo not given in full) | i | -0.5% | 11.3% | · | ?
CCCCCCCCCCOC(=O)CCN1CC1 | i | -5.0% | 0.7% | · | i
O=C(Cc1ccccc1)NC(Oc1ccccc1Cl)C(Cl)(Cl)Cl (stereo not given) | i | -3.7% | -0.8% | -1.3% | i
CCOC(=O)[C@]12Cc3cc(C)ccc3[C@H]1N(C1CCCCC1)C(=O)c1ccccc12 | 1.64µM* | · | · | · | 2.59µM*
NC(=O)c1ncn(C2OC(CO)C(O)C2O)n1 (stereo not given) | · | -2.5% | -1.4% | · | ·
